A selection: hits, their analogues and other compounds. The true share with any hit is near 1.6%.
KCNQ2 block – blocks the rat KCNQ2 potassium channel. actives 1.1% (n = 310,000). O88943. CHO-K1 KCNQ2, FluxOR thallium flux, 20 min; hits give low values. B-score at 10 µM;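 active means fluorescence ratio B-score at most minus 3 library SDs, with starting brightness B-score within 2 library SDs, cut at about -5.5 in these data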
Target sequence (O88943 whole entry, looked up): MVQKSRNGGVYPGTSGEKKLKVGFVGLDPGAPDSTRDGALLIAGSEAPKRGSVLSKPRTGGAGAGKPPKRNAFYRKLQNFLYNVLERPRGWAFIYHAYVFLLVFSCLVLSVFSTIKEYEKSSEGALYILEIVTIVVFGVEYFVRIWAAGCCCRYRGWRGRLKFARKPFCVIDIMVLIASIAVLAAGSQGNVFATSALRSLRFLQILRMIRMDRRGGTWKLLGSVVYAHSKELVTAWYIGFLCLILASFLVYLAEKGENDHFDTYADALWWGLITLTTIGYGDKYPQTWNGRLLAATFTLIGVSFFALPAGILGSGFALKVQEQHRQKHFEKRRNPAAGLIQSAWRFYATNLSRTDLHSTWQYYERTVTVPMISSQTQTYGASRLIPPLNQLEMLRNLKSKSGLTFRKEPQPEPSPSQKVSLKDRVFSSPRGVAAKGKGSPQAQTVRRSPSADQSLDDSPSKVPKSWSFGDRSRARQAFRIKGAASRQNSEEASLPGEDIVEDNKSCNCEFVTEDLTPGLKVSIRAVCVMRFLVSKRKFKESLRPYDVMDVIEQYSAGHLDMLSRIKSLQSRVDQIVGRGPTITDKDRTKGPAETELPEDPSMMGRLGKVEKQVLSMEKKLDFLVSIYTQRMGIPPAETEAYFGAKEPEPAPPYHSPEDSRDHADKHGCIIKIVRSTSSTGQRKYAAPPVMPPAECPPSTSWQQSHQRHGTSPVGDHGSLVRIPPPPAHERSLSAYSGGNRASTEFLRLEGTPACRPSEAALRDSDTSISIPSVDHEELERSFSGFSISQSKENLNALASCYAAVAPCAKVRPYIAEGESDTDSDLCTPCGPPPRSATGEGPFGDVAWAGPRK
KCNQ2 enhance – potentiators of rat KCNQ2 potassium channel | O88943 | CHO-K1 KCNQ2, FluxOR thallium flux fluorescence; hits give high values | actives 0.54% (n = 310,000) | B-score at 10 µM;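 active means fluorescence ratio B-score at least 3 SD of library B-scores, with initial fluorescence B-score within 3 of them, cut at about 5.3 in these data; same plate scores as AID 2156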;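 further: B-score of peak minus minimum over baseline fluorescence ratio after K+ and Tl+ stimulus; positive B-score means potentiation of KCNQ2 with more thallium influx and brighter signal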
KCNQ2 inh conf – confirmation of rat KCNQ2 potassium channel inhibitors; shares compounds with KCNQ2 block; AID 493025; KCNQ2-expressing cells, thallium flux, inhibition; hits give low values; activity change, negative = inhibition, % at 10 µM; actives 57% (n = 1,000);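 further: 0% = vehicle wells and values are ratio percent relative to vehicle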
KCNQ1 spec – human KCNQ1 activity in KCNQ2 inhibitor specificity screen. shares compounds with KCNQ2 block. KCNQ1-expressing cells, FluxOR thallium flux fluorescence; hits give low values. activity change, negative = inhibition, % at 10 µM. actives 15% (n = 1,000). AID 493026;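 active means activity change at least 3 SD of negative controls below their mean in both duplicate wells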;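 further: CHO cells stably transfected with KCNQ1 and depolarized by potassium stimulus; peak minus minimum fluorescence over baseline after thallium addition; 0% = vehicle negative control and -100% = blank without thallium stimulus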
CHO Tl ctr – counter-screen for KCNQ2 inhibitors: effect in parental CHO cells; thallium flux counter-screen; hits give low values; activity change, % at 10 µM; shares compounds with KCNQ2 block; actives 14% (n = 1,000);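 further: 0% = vehicle negative controls with stimulus buffer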
KCNQ2 patch conf – blocks rat KCNQ2 current in automated patch clamp; actives 49% (n = 550); KCNQ2-expressing cells; AID 588531; shares compounds with KCNQ2 block; calls only at 10 µM
Kir21 confirm – confirmation of mouse Kir2.1 potassium channel inhibitors | Kir2.1-expressing cells, FluxOR thallium flux fluorescence; hits give low values | Tl flux remaining, % of negative control (hits give low values), % at 10 µM | actives 41% (n = 2,300) | AID 2032 | shares compounds with KCNQ2 enhance;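 active means Primary-screen hit whose thallium flux fell at least 3 control SD below untreated wells in both duplicates, with normal baseline fluorescence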;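 further: 0% = blank wells without stimulus and 100% = stimulated no-compound controls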
HEK293 Tl flux – counter-screen for Kir2.1 inhibitors: effect in parental HEK293 cells; shares compounds with KCNQ2 enhance; FluxOR thallium flux fluorescence; 0% = unstimulated blank wells; FluxOR signal as % of negative control (100 = no effect), % at 10 µM; actives 19% (n = 2,300); AID 2105;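 active means dye signal at least 3 control SD above or below untreated wells in both duplicates, raw fluorescence within 3, either direction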;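 further: percent is based on the flux ratio of peak minus minimum fluorescence over baseline F0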
An asterisk follows results filed as active; i = inactive; / = no result given; + = active, no number; ! = repeats disagree. Unless noted, how the calls were made is not given here.

SMILES	KCNQ2 block	KCNQ2 enhance	KCNQ2 inh conf	KCNQ1 spec	CHO Tl ctr	others
CCOc1ccc(Nc2nc(NCC3CCCO3)c3ccccc3n2)cc1 (stereo not given)	-6.7*	-6.7	i	i	i
O=Cc1ccc(OCCOc2ccc([N+](=O)[O-])cc2)cc1	i	/	/	/	/
O=C(O)C(Cc1c[nH]c2ccccc12)NS(=O)(=O)c1ccc(Br)cc1 (stereo not given)	i	1.2	/	/	/
CC(C)(C)OC(=O)NC1CCN(S(=O)(=O)c2ccc3c(c2)OCCO3)CC1	i	0.18	/	/	/
O=C(N/N=C/c1ccoc1)c1cccc(OC(F)(F)C(F)F)c1	i	2.1	/	/	/
COCCn1c(SCC(=O)NCC2CCCO2)nc2c([nH]c3ccccc32)c1=O (stereo not given)	i	0.89	/	/	/
Cc1cc(C)n(-c2nc3ccccc3c(=O)n2OCc2ccc(Cl)cc2)n1	-7.6*	-7.6	i	i	i
CCn1c(SCc2cccc(F)c2)nc2c(c1=O)SCC2	i	0.86	/	/	/
COc1ccccc1C(=O)n1nc(-c2ccccc2)nc1NCc1ccco1	-8.7*	-8.7	i	i	i
CC1CCN(CC(=O)Nc2nc(-c3ccccc3)cs2)CC1	-7.3*	-7.3	i	i	i
C=CCn1c(Sc2ncc([N+](=O)[O-])s2)n[nH]c1=O	-9.8*	-9.8	-40%*	i	i	KCNQ2 patch conf=i
O=C(CN1CCN(c2ccccn2)CC1)Nc1ccc([N+](=O)[O-])cc1C(=O)Nc1ccccc1F	i	3.4	/	/	/
Cc1ccc(O)c(C(CC(=O)NC(C)C)c2ccccc2)c1 (stereo not given)	i	0.44	/	/	/
CCC(=O)N(Cc1ccco1)c1nc(-c2ccc(OC)cc2)cs1	i	/	/	/	/
CCCN1CCc2c(sc3nc(SCC)n(-c4ccc(OC)cc4)c(=O)c23)C1	i	/	/	/	/
Cc1ccc(C)c(S(=O)(=O)N2CCN(C(=O)c3ccncc3)CC2)c1	i	/	/	/	/
CSc1cccc(CNC(=O)C2CCC(=O)N(CCCN3CCCC3=O)C2)c1 (stereo not given)	i	0.95	/	/	/
COc1ccc(/C=N/Nc2cc(C)nc3ccc(OC)cc23)c(OC)c1	-9*	-9	-41%*	-32%*	-24%*	KCNQ2 patch conf=i
O=C(Nc1nc(-c2ccc(Cl)cc2Cl)cs1)c1ccc(OCC2CCCO2)cc1 (stereo not given)	i	/	/	/	/
COc1ccc(S(=O)(=O)c2snnc2C)cc1	i	/	/	/	/
O=C(NCc1ccccc1)c1cccc(COc2ccccc2Cl)c1	-12*	-12	i	i	i
CN1CCN(CC(O)(c2ccc(Cl)cc2)c2ccc(Cl)cc2)CC1	i	/	/	/	/	Kir21 confirm=50%*;HEK293 Tl flux=i
COc1ccccc1CNc1ccc(Br)cn1	i	/	/	/	/
O=C(N/C(=C/c1ccc(Br)cc1)C(=O)N1CCCCC1)c1ccccc1F	i	/	/	/	/
CN(Cc1nccs1)C(=O)C1CCC(=O)N(CCc2ccc(Cl)cc2)C1 (stereo not given)	i	0.05	/	/	/
SMILES	KCNQ2 block	KCNQ2 enhance	KCNQ2 inh conf	KCNQ1 spec	CHO Tl ctr	others
O=C(OC(C(=O)Nc1ccc(Cl)c(C(F)(F)F)c1)c1ccccc1)C1=COCCO1 (stereo not given)	i	/	/	/	/
O=C(O)[C@H]1CCCC[C@H]1C(=O)Nc1ccc(S(=O)(=O)N2CCOCC2)cc1	i	/	/	/	/
CC(C)(C)NS(=O)(=O)c1ccc(CCC(=O)NCc2ccccn2)cc1	i	0.45	/	/	/
CCc1ccc(-c2cc(C(=O)NCc3ccccn3)c3ccccc3n2)cc1	i	/	/	/	/
Cc1occc1C(=O)Nc1ccccc1NC(=O)c1ccoc1C	i	0.04	/	/	/
CN(CC(=O)NCCCc1ccccc1)Cc1ccc(Br)cc1	i	/	/	/	/
CCc1noc(C)c1C(=O)Nc1nc(-c2ccc(OC)cc2OC)cs1	i	/	/	/	/
Cn1ncc(Cl)c1C(=O)NNC(=O)Nc1cccc2ccccc12	i	/	/	/	/
O=C(C1=C[C@@H](C2CC2)C[C@@H](OCCCCO)O1)N1CCN(Cc2ccccc2)CC1	i	/	/	/	/
c1cc2c(cc1C1CCCCC1)c1c3n2CCCNC3CCC1 (stereo not given)	-12*	-12	-34%*	i	i	KCNQ2 patch conf=i
CCN1/C(=C/c2sc(-c3ccccc3C)c[n+]2C)Sc2ccccc21	-7*	-7	i	i	i	Kir21 confirm=24%*;HEK293 Tl flux=i
CC(C)c1ccc(C(=O)N2CCN(c3cnn(C)c(=O)c3Cl)CC2)cc1	i	0.26	/	/	/
c1ccc(-c2ccccc2OCCCCN2CCCCCC2)cc1	i	/	/	/	/	Kir21 confirm=38%*;HEK293 Tl flux=i
O=C(NC(=S)NCc1ccccc1)c1ccccc1F	i	0.78	/	/	/
O=C(NNS(=O)(=O)c1ccccc1F)c1ccccc1-n1cccc1	i	0.34	/	/	/
O=C(CC1C(=O)NCCN1Cc1ccccc1C(F)(F)F)NCCN1CCCCC1=O (stereo not given)	i	/	/	/	/
COc1cc(CNCCc2ccccc2)cc(Cl)c1OCc1ccccc1	-7.2*	-7.2	i	i	i	Kir21 confirm=31%*;HEK293 Tl flux=i
NC(N)=NN=C1CCCCCCCCCCC1	i	/	/	/	/	Kir21 confirm=i;HEK293 Tl flux=i
CCOC(=O)C1(Cc2ccccc2)CCCN(C(=O)c2cnn(CC)c2)C1 (stereo not given)	i	0.01	/	/	/
COc1ccc(C(=O)Oc2cc(C)c(CN3CCOCC3)cc2C)cc1OC	i	/	/	/	/
CC1(COS(N)(=O)=O)CCCCC1	i	1.7	/	/	/
CC(C)Cn1cnc2c(c(-c3ccccc3)c(-c3ccccc3)n2Cc2ccco2)c1=N	-10*	-10	i	i	i	Kir21 confirm=i;HEK293 Tl flux=134%*
Cn1c(CNC(=O)CCNC(=O)c2cccc(F)c2)cc(=O)n(C)c1=O	i	2.1	/	/	/
N=C(N)SCc1cn(-c2ccccc2)nc1-c1ccc(Br)cc1	-12*	-12	i	i	i	Kir21 confirm=13%*;HEK293 Tl flux=56%*
CCCCC(=O)OCC(=O)Nc1ccc(C)c(F)c1	i	2	/	/	/
CC1CN(C(=O)c2ccc(COc3ccc4ccccc4c3)o2)CC(C)O1 (stereo not given)	-10*	-10	i	i	i
O=C(NCC(=O)N1CCCCCC1)c1ccc(Br)cc1	i	/	/	/	/
COc1ccc(C(=O)/C=C/c2cn(CC(O)CN3CCN(C)CC3)c3ccccc23)cc1OC (stereo not given)	i	/	/	/	/
